An excerpt weighted towards active compounds, which were near 19% of everything screened.
DT40 TDP1 no CPT = qHTS for Inhibitors of human tyrosyl-DNA phosphodiesterase 1 (TDP1): qHTS in cells in absence of CPT. actives 15% (n = 420,000). AID 686978, 2013. DT40 Tdp1-/- hTDP1 cells, no CPT, ATP luminescence, 48 h. Potency, µM (titrated, usually from 46.2 µM), for inactives: at the top dose activity change, negative = growth inhibition, usual class: inhibitors; also: nearly all actives have a fitted effect of over 55% in size
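Chicken DT40 Tdp1-/- cells complemented with human TDP1, screened without camptothecin (DMSO vehicle only), 400 cells/well. Compounds pin-transferred, cells incubated at 37 °C for at least 48 hr. Growth read as ATP-dependent luminescence (CellTiter-Glo, 30 min at RT).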
HT1080NT lethal = kills 2HG-producing HT-1080-NT fibrosarcoma cells | HT-1080-NT fibrosarcoma viability, CellTiter-Glo ATP luminescence, 48 h | Potency, µM (highest dose often 46.1 µM), without a hit: at the highest dose activity, negative = less viability, most hits filed as cytotoxic | actives 1.6% (n = 360,000);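 also: NT is the 2HG producing partner of a matched IDH1 knockdown line; 0% = DMSO-treated cells and -100% = media-only wells without cells; nearly all actives have a fitted effect of over 55% in size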
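Read-out is CellTiter-Glo luminescence after 10 minutes at room temperature, following 48 hours' compound treatment of HT-1080-NT cells (750 cells/well, RPMI, 5% FBS, 37 degrees C).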
KB-3-1 cytotox = KB-3-1 parental cell cytotoxicity; KB-3-1 viability, CellTiter-Glo ATP luminescence, 72 h; Potency, µM (doses to about 46.1 µM), most hits filed as cytotoxic; actives 1.4% (n = 400,000); also: nearly all actives have a fitted effect of over 60% in size
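Using CellTiter-Glo luminescence, growth of non-resistant KB-3-1 adenocarcinoma cells is assessed 72 h after pin-tool compound addition at 37 °C. Normalized responses across the concentration series yield fitted curves.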
KB-V1 cytotox = KB-V1 MDR subline cytotoxicity; KB-V1 MDR cells viability, CellTiter-Glo, 72 h; Potency, µM (top dose mostly 46.1 µM), hits mostly cytotoxic; actives 3.4% (n = 400,000); AID 1347076; also: nearly all actives have a fitted effect of over 60% in size
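Following 72 h at 37 degrees C with compound, KB-V1 cell viability was read by CellTiter-Glo luminescence, medium being phenol-red-free DMEM plus 10% FBS; concentration-response parameters came from normalized, curve-fitted qHTS data.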
HT1080 IDH1KD tx = kills HT-1080 cells with IDH1 knockdown. HT-1080 IDH1 knockdown viability, ATP luminescence, 48 h. Potency, µM (series often up to 46.1 µM), without a hit: at the top dose activity, negative = toxicity, usual class: cytotoxic. actives 2% (n = 360,000). AID 686971;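 also: 0% = DMSO wells and -100% = cell-free medium wells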
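Viability of IDH1-knockdown HT-1080 fibrosarcoma cells was assessed by CellTiter-Glo after 48 h at 37 °C with titrated compound; concentration-effect curves were classified by fit quality and response size.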
DT40 TDP1 CPT = DT40-hTDP1 cell growth loss with CPT | chicken DT40 Tdp1-/-;hTDP1 cells + 20 nM CPT, ATP luminescence, 48 h | Potency, µM (titrated, usually from 46.2 µM), inactives show top-dose activity change, negative = growth inhibition, actives largely listed as inhibitors | actives 12% (n = 420,000) | AID 686979; also: nearly all actives have a fitted effect of over 55% in size
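Chicken DT40 Tdp1-/- cells stably complemented with human TDP1 were seeded at 400 cells/well in medium containing 20 nM camptothecin, exposed to pin-transferred compounds, and grown at 37 °C for at least 48 hr. Viability was read as ATP luminescence.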
An asterisk follows results filed as active; i = inactive; ? = inconclusive; . = not tested or not shown; [ ] = dose if it differs, or a comment. Calls follow the shape of the dose curve; as a rule, active = well fitted curve in the direction sought with a large enough effect; inconclusive = small, poorly fitted or top-dose-only effect, or another doubt; inactive = no such curve, though single readings can be large; an effect the other way counts as inactive or inconclusive. Unless noted, % is scaled to controls: 0 for no effect and ±100 for the full control effect; potency is read from the fitted curve at half-maximal effect.

SMILES	DT40 TDP1 no CPT	HT1080NT lethal	KB-3-1 cytotox	KB-V1 cytotox	HT1080 IDH1KD tx	DT40 TDP1 CPT
C=CCNc1ncnc2c1[nH]c1ccc(Cl)cc12	23µM*	-1%	8.2µM*	?	-27%	?
Cc1cccc(/C=C2/C(=O)/C(=C/c3ccccc3C)C3CCC2N3C)c1 (stereo not given)	18µM*	-3%	i	i	-2%	21µM*
COc1ccc(-c2cc(C(=O)NCCc3ccccc3)c3c(-c4ccccc4)[nH]nc3n2)cc1	?	.	i	?	.	?
Cc1cc(C)cc(OCC(=O)NNC(=S)NC(=O)C2CC2)c1	13µM*	-29%	?	i	?	18µM*
COc1cccc(NC(=O)CC(C)=O)c1	-16%	-8%	i	i	-4%	-7%
Cc1nnc(SC2CC(=O)N(c3ccccc3)C2=O)s1 (stereo not given)	21µM*	17%	i	?	22%	3.7µM*
CC(C)CC1Nc2ncnc(N3CCOCC3)c2N(Cc2ccc(Br)cc2)C1=O (stereo not given)	?	9%	i	i	0%	?
COc1ccc(N2CCN(C(=O)c3cc4c(=O)n(Cc5cccs5)ccc4nc3C)CC2)cc1	26µM*	.	.	.	.	?
CCOC(=O)N1CCN(C(=O)C2CC(=O)N(c3ccc(C)cc3)C2)CC1 (stereo not given)	-14%	3%	i	i	0%	-29%
Cc1ccc(S(=O)(=O)NCC(=O)NCC(=O)NC(C)c2ccccc2Br)cc1C (stereo not given)	-23%	-14%	?	i	-16%	-12%
COC(=O)[C@@]12C[C@@H](CC(=O)NCC34CC5CC(CC(C5)C3)C4)C(=O)N(Cc3ccco3)C1=CCC(C)(C)C2	15µM*	21µM*	?	15µM*	?	16µM*
COc1ccc(C(=O)Nc2ccc(NC(C)=O)cc2)cc1S(=O)(=O)N(C)Cc1ccccc1	?	-5%	i	i	-16%	-26%
CC(C)CCn1nnc2sc(-c3ccccc3)cc2c1=O	-21%	.	i	i	.	-8%
Cc1ccc(OCCOCCNC(C)C)c(Br)c1	-23%	-14%	i	i	-8%	-27%
CN(c1ccccc1)S(=O)(=O)c1cccc(NC(=O)c2cccc(C#N)c2)c1	15µM*	-11%	?	i	-7%	?
COc1ccc(C(=O)N2CC(c3ccc(Cl)cc3)CC2=O)cc1 (stereo not given)	-20%	5%	i	i	6%	-1%
S=C(Nc1ccccc1)N1CCN(C/C=C/c2ccccc2)CC1	?	-2%	i	i	-10%	-26%
O=C(OCn1nnc2ccccc2c1=O)c1ccc2ccccc2n1	-11%	2%	i	i	8%	-6%
Nc1nc(=S)n(-c2ccccc2)[nH]1	2%	8%	i	i	15%	0%
COc1ccc(/C=C/C(=O)c2ccc3c(c2)OCCO3)cc1[N+](=O)[O-]	15µM*	0%	?	i	-11%	?
CN(Cc1ccccc1)S(=O)(=O)c1ccc(Cl)c(C(=O)N2CCC2)c1	?	-3%	i	16µM*	-1%	?
COc1ccc2nc(NC(=O)CSCC(=O)Nc3cc(C)on3)sc2c1	-20%	-3%	i	i	-11%	6%
COc1ccc(-c2nc3cc(C)ccc3cc2CN(C(=O)c2cc(C)nn2C)C2CC2)cc1OC	21µM*	.	.	.	.	?
CCOc1cc(C(=S)N2CCOCC2)ccc1OC	-21%	3%	i	i	-9%	-9%
Cc1ccn(CCC(=O)N2CCc3ccccc32)n1	-26%	2%	i	i	10%	-3%
SMILES	DT40 TDP1 no CPT	HT1080NT lethal	KB-3-1 cytotox	KB-V1 cytotox	HT1080 IDH1KD tx	DT40 TDP1 CPT
CCOC(=O)N1CCC(NC(=O)c2cc(C(=O)Nc3cccc(C(F)(F)F)c3)ccc2CO)CC1	3.3µM*	0%	?	i	-7%	5.2µM*
COCC(=O)N1CCC2(CC1)CN(C(=O)Nc1ccc(OC)cc1)C2	11%	.	.	.	.	4%
COc1ccc(CN(Cc2ccccc2)C(=O)c2cccc(C#N)c2)cc1COc1ccc(NC(C)=O)cc1	14µM*	-1%	.	.	-1%	8.9µM*
COC(=O)[C@]12CCCCC=C1N(CCc1ccc(OC)c(OC)c1)C(=O)[C@H](CC(=O)NCc1cccs1)C2	16µM*	4%	i	i	0%	21µM*
Cc1ccc(S(=O)(=O)N2CCN(c3nn(C)c(=O)n(C)c3=O)CC2)cc1C	?	-10%	?	?	-3%	7.3µM*
O=S(=O)(c1ccc2ccccc2c1)N1CCC(c2nc(-c3ccncc3)no2)CC1	9.2µM*	-1%	i	?	-3%	16µM*
Cc1ccc(C)c(OCC(O)CN2CCc3ccccc3C2)c1C (stereo not given)	3.7µM*	?	i	i	9.2µM*	6.5µM*
C/C(=N/NC(=O)CNC(=O)/C=C/c1ccco1)c1ccc(Cl)cc1	?	-14%	i	i	-9%	?
Cc1cccc(N(Cc2ccccc2)C(=O)c2ccc(C)c(S(=O)(=O)N3CCOCC3)c2)c1	13µM*	10%[9.24 µM]	i	i	-11%	16µM*
CCOC(=O)c1c(-c2ccccc2)csc1NC(=O)c1cc(S(=O)(=O)N2CCOCC2)ccc1C	?	-1%	i	i	3%	7.3µM*
CCc1nc2ccc(C(=O)Nc3ccc(NC(C)=O)cc3)cn2c1N(C)CCC(C)C	21µM*	?	i	?	?	?
CCN1CCCC1CNC(=O)c1cnn(-c2nccc(-c3cccs3)n2)c1C1CC1 (stereo not given)	-13%	.	.	.	.	6%[9.04 µM]
COc1ccc(-c2noc(CSc3nnc(-c4ccncc4)n3-c3cccc(C)c3)n2)cc1OC	?	.	i	i	.	?
O=[N+]([O-])c1ccc(C2=NN(CCO)C(=Nc3ccc(OC(F)(F)F)cc3)SC2)cc1	21µM*	?	i	i	15µM*	18µM*
Cc1cccc(-n2ncc3c2CCCC3NC(=O)c2ccc[n+]([O-])c2)c1C (stereo not given)	?	-1%	i	?	-3%	12µM*
CCCCn1nnnc1C1(C)CCC(=O)N1CCc1ccccc1F (stereo not given)	-20%	15%	i	?	10%	-4%
CCN1C=C(Cc2ccc(OC)cc2)C2=C(C1)C(c1ccc(OC)cc1)C(C#N)=C(N)O2 (stereo not given)	16µM*	-26%	?	i	?	?
CCCc1nc2ccccc2c(C(=O)O)c1CC	-9%	0%	i	i	11%	-5%

High-throughput results as filed in PubChem BioAssay.
